{
  "source": "PubChem BioAssay AID799",
  "about": "(SRMLSC, 2007)",
  "note": "The campaign covered roughly 140,000 compounds. About 840 (0.6%) were called active. This excerpt belongs to a sample that is enriched for actives. Values without a mark were called inactive.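 How the source made its calls: active means viability gain under doxorubicin at or above a set limit, the compound median plus 3 SD (cut at about 4.7% in these data); inactive means the rest.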",
  "data": [
    {"experiment": "H69AR viability gain despite doxorubicin, primary screen, MRP-1 activator project, H69AR cells, CellTiter-Glo (AID 799);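 further: MRP-1 overexpressing cells given doxorubicin 25 µM after compound pretreatment; 18-22 h compound pretreatment then 72 h with doxorubicin before readout; 0% = doxorubicin-only wells and 100% = vehicle-treated cells without doxorubicin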", "conditions": "viability rescue, at 10 µM, stronger effect = higher value", "values": [
      {"smiles": "Cc1ccc(N2C(=O)C3C(c4ccccc4)(C2=O)C3(c2ccccc2)c2ccccc2)cc1", "note": "(stereo not drawn)", "viability increase": "5.37% (active)"},
      {"smiles": "Cc1ccc(N2C(=O)C(Cc3ccccc3)NC2=S)cc1", "note": "(stereo not drawn)", "viability increase": "-0.7%"},
      {"smiles": "N=C(N)SCc1cccc2ccccc12", "viability increase": "8.11% (active)"},
      {"smiles": "CCOP(=O)(OCC)C(Nc1cccc(C)c1)c1ccc(F)cc1", "note": "(stereo not drawn)", "viability increase": "0.43%"},
      {"smiles": "Cc1cc(C)cc(C(=O)N2CCN=C2SCc2ccc([N+](=O)[O-])cc2)c1", "viability increase": "-4.17%"},
      {"smiles": "CCCCOc1ccc(C(=O)N/C(=C/C=C/c2ccccc2)C(=O)N2CCOCC2)cc1", "viability increase": "-4.14%"},
      {"smiles": "NC(=O)COc1ccc2c3c(c(=O)oc2c1)CCCCC3", "viability increase": "-0.34%"},
      {"smiles": "COc1ccc(-c2nn(-c3ccccc3)cc2C(=O)Nc2nccs2)cc1OC", "viability increase": "-4.27%"},
      {"smiles": "Cc1c(C2=CCN(S(=O)(=O)c3ccc(Cl)cc3)CC2)c2ccccc2n1C", "viability increase": "-0.07%"},
      {"smiles": "CN(C)S(=O)(=O)c1ccc(N2CCCC2=O)c([N+](=O)[O-])c1", "viability increase": "-1.68%"},
      {"smiles": "O=C(CSc1nc2ccccc2[nH]1)N/N=C/C=C\\c1ccccc1[N+](=O)[O-]", "viability increase": "-1.58%"},
      {"smiles": "CC(C)COP(=O)(c1ccc(N(C)C)cc1)C(Nc1ccccc1)c1cccnc1", "note": "(stereo not drawn)", "viability increase": "-3.48%"},
      {"smiles": "CCOc1ccc(/C=N/OCC(=O)NCc2cccs2)cc1", "viability increase": "0%"},
      {"smiles": "Cc1ccc(-c2c(C)n([O-])c3c([n+]2=O)CCC3)cc1", "viability increase": "-0.22%"},
      {"smiles": "CCn1c(NC(=O)c2nn(C)cc2Br)nc2ccccc21", "viability increase": "-2.46%"},
      {"smiles": "O=C1CSC2=NCN(c3ccccc3)CN12", "viability increase": "8.4% (active)"},
      {"smiles": "CSCCC1NC2(C(=O)Nc3ccc(Cl)cc32)[C@@H]2C(=O)N(C3CCCC3)C(=O)[C@H]12", "note": "(stereo partly drawn)", "viability increase": "-3.72%"},
      {"smiles": "Cc1ccc2nc(SCc3cn4c(C)cc(C)nc4n3)[nH]c2c1", "viability increase": "0%"},
      {"smiles": "COc1ccc([N+](=O)[O-])cc1NC(=O)COC(=O)/C=C/c1ccco1", "viability increase": "7.08% (active)"},
      {"smiles": "Cc1noc(/C=C/N(C)C)c1S(=O)(=O)N1CCCC(C(=O)NCc2ccco2)C1", "note": "(stereo not drawn)", "viability increase": "8.37% (active)"},
      {"smiles": "COCC(C)n1c(C)cc(C(=O)CSc2cc(C)c3ccccc3n2)c1C", "note": "(stereo not drawn)", "viability increase": "0.22%"},
      {"smiles": "O=C(N/N=C\\c1ccc(-c2ccc(Cl)c(Cl)c2)o1)C(=O)N1CCCC1", "viability increase": "1.06%"},
      {"smiles": "O=C(COc1ccc2oc3c(c2c1)CCCC3)Nc1ccccn1", "viability increase": "5.27% (active)"},
      {"smiles": "CCCC(=O)Nc1cccc(NC(=S)NC(=O)C(C)Oc2ccc(Cl)cc2Cl)c1", "note": "(stereo not drawn)", "viability increase": "-2.06%"},
      {"smiles": "O=C(C1CC1)N1CCN=C1SCc1ccc(Cl)cc1", "viability increase": "4.76% (active)"},
      {"smiles": "COc1ccc(OCC(O)CNC(=O)Nc2ccc(Cl)cc2)cc1", "note": "(stereo not drawn)", "viability increase": "2.65%"},
      {"smiles": "C/C(=N\\NS(=O)(=O)c1ccc(Cl)cc1)c1ccc(NC(=O)c2ccco2)cc1", "viability increase": "-2.49%"},
      {"smiles": "CC(C)(C)N(Cc1ccccc1)C(=O)COC(=O)CCc1c[nH]c2ccccc12", "viability increase": "-1.32%"},
      {"smiles": "Cc1c(Cl)cccc1NC(=O)CC1SC(=NCC2CCCO2)NC1=O", "note": "(stereo not drawn)", "viability increase": "2.61%"},
      {"smiles": "CCC1(C)Cc2c(sc3nnn(CC(=O)Nc4ccc(Cl)cc4)c(=O)c23)CO1", "note": "(stereo not drawn)", "viability increase": "9.27% (active)"},
      {"smiles": "COc1ccccc1C(=O)Nc1ccc(OCc2nnc3c4ccccc4c(C)nn23)cc1", "viability increase": "0.29%"},
      {"smiles": "CCC1(C)Cc2c(sc3nc(SC)nc(N)c23)CO1", "note": "(stereo not drawn)", "viability increase": "-0.12%"},
      {"smiles": "Cc1ccc(NC(=O)c2cccs2)cc1S(=O)(=O)N(C)C", "viability increase": "-1.25%"},
      {"smiles": "Cc1nnnn1/C(=C\\c1ccccc1)C(=O)OCC(=O)N1CC2(C)CC1CC(C)(C)C2", "note": "(stereo not drawn)", "viability increase": "-4.97%"},
      {"smiles": "Cn1ncc(Br)c1C(=O)NCc1cccs1", "viability increase": "-2.03%"},
      {"smiles": "FC(F)(F)c1cc(-c2ccco2)nc(NCc2ccc(Cl)cc2)n1", "viability increase": "-0.53%"},
      {"smiles": "COC(C(=O)NCc1ccccc1C)c1ccccc1", "note": "(stereo not drawn)", "viability increase": "-0.37%"},
      {"smiles": "CC(C)CNC(=O)COC(=O)/C=C/c1ccco1", "viability increase": "1.16%"},
      {"smiles": "CCC(=O)Nc1ccc(C(=O)Nc2cccc(OC)c2)cc1", "viability increase": "-2.62%"},
      {"smiles": "Cc1ccc(C(=O)Cc2nnc(C)s2)cc1", "viability increase": "-2.89%"},
      {"smiles": "CN(C(=O)c1c(Cl)cnn1C)C12CC3CC(CC(C3)C1)C2", "viability increase": "-1.48%"},
      {"smiles": "S=C(NCCc1ccccc1)NCc1ccccc1Cl", "viability increase": "-1.54%"},
      {"smiles": "Cc1ccc(CSCC(N)C(=O)O)cc1", "note": "(stereo not drawn)", "viability increase": "1.44%"},
      {"smiles": "Cc1c(Cl)cccc1NC(=S)NCc1ccc2c(c1)OCO2", "viability increase": "-4.04%"},
      {"smiles": "COc1nc(N(C)C)nc(N2CC(=O)N(CCNS(=O)(=O)c3ccc(C)cc3)C2=N)n1", "viability increase": "-2.66%"},
      {"smiles": "C=CCNc1nc(C)nc(OC)n1", "viability increase": "0.38%"},
      {"smiles": "CSCC[C@H](NC(=O)OC(C)(C)C)C(=O)N/N=C/c1cc2ccc(C)cc2nc1Cl", "viability increase": "-3.12%"},
      {"smiles": "Oc1c(C(c2ccco2)N2CCC3(CC2)OCCO3)sc2ncnn12", "note": "(stereo not drawn)", "viability increase": "0.05%"}
    ]}
  ]
}
